Source: article PMC5540273 (PLoS ONE, 2017)

What was measured:
Conditions in all cases: concentration: 1 μM, replicates: in singlicate; n = 1
RIPK5 = system: RIPK5
ROCK1 = system: ROCK1
ROCK2 = system: ROCK2
ROS1 = system: ROS1
[1] = system: RPS6KA4(Kin.Dom.1-N-terminal)
[2] = system: RPS6KA4(Kin.Dom.2-C-terminal)
[3] = system: RPS6KA5(Kin.Dom.1-N-terminal)
[4] = system: RPS6KA5(Kin.Dom.2-C-terminal)
[5] = system: T1, RSK1(Kin.Dom.1-N-terminal)
T1 construct: gene RPS6KA1

[6] = system: T2, RSK1(Kin.Dom.2-C-terminal)
T2 construct: gene RPS6KA1

[7] = system: T3, RSK2(Kin.Dom.1-N-terminal)
T3 construct: gene RPS6KA3

[8] = system: T4, RSK2(Kin.Dom.2-C-terminal)
T4 construct: gene RPS6KA3

[9] = system: T5, RSK3(Kin.Dom.1-N-terminal)
T5 construct: gene RPS6KA2

[10] = system: T6, RSK3(Kin.Dom.2-C-terminal)
T6 construct: gene RPS6KA2

[11] = system: T7, RSK4(Kin.Dom.1-N-terminal)
T7 construct: gene RPS6KA6

[12] = system: T8, RSK4(Kin.Dom.2-C-terminal)
T8 construct: gene RPS6KA6

S6K1 = system: S6K1
SBK1 = system: SBK1
SGK2 = system: SGK2
SGK3 = system: SGK3
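Also: KINOMEscan kinase panel screen.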

| Structure (SMILES) | %Inh (RIPK5) | %Inh (ROCK1) | %Inh (ROCK2) | %Inh (ROS1) | %Inh [1] | %Inh [2] | %Inh [3] | %Inh [4] | %Inh [5] | %Inh [6] | %Inh [7] | %Inh [8] | %Inh [9] | %Inh [10] | %Inh [11] | %Inh [12] | %Inh (S6K1) | %Inh (SBK1) | %Inh (SGK2) | %Inh (SGK3) |
| --- | --- | --- | --- | --- | --- | --- | --- | --- | --- | --- | --- | --- | --- | --- | --- | --- | --- | --- | --- | --- |
| CN(C1=C(c2ccccc2)C(=O)NC1=O)c1ccccc1 [SB-334860] | 15% | 0% | 0% | 4% | 10% | 0% | 7% | 12% | 4% | 13% | 4% | 23% | 14% | 0% | 0% | 8% | 2% | 2% | 0% | 16% |
| COc1ccc(Nc2nccc(N3CCC(NC(=O)Nc4cccc(C(C)=O)c4)C3)n2)cc1 (stereo not shown) [GSK1379731] | 0% | 25% | 0% | 4% | 2% | 0% | 0% | 0% | 0% | 0% | 0% | 0% | 1% | 0% | 0% | 2% | 9% | 20% | 0% | 0% |
| Cc1ccc(NC(=O)c2ccnc(N3CCN(C)CC3)c2)cc1-c1ccc(C(=O)NCC2CC2)cc1 [GW775604] | 0% | 41% | 0% | 0% | 10% | 0% | 0% | 0% | 0% | 0% | 0% | 0% | 0% | 15% | 0% | 7% | 9% | 0% | 0% | 0% |
| N#Cc1c(N2CCOCC2)sc(-c2ccn[nH]2)c1-c1ccc(Cl)cc1 | 15% | 11% | 0% | 8% | 0% | 3% | 0% | 7% | 17% | 18% | 9% | 0% | 13% | 2% | 2% | 10% | 7% | 35% | 23% | 8% |
| COc1ccc(CNC(=O)NC2CCN(c3ccnc(Nc4ccc(OC)cc4)n3)C2)cc1 (stereo not shown) [GSK1379727] | 55% | 40% | 40% | 0% | 0% | 0% | 7% | 0% | 0% | 0% | 7% | 0% | 0% | 0% | 0% | 21% | 2% | 3% | 0% | 0% |
| O=C(NCCNc1ccnc(Nc2ccc(F)cc2)n1)c1cc2ccccc2s1 [GSK1379874] | 0% | 29% | 30% | 15% | 0% | 0% | 4% | 0% | 26% | 0% | 0% | 0% | 0% | 0% | 0% | 1% | 0% | 0% | 0% | 0% |
| O=c1cc(N2CCOCC2)nc2n(Cc3cccc(Cl)c3Cl)c(C3CC3)nn12 [GSK2358994] | 7% | 0% | 0% | 0% | 0% | 16% | 0% | 0% | 0% | 17% | 0% | 18% | 0% | 17% | 0% | 21% | 15% | 0% | 20% | 0% |
| COCCNC(=O)c1ccc(-c2cc(C(=O)NC3CC3)cc(F)c2C)cc1 [GW868318] | 38% | 37% | 47% | 5% | 36% | 6% | 18% | 21% | 21% | 18% | 40% | 29% | 16% | 0% | 41% | 0% | 29% | 48% | 20% | 21% |
| N#Cc1ccc(-c2cc(-c3c[nH]nc3-c3ccccn3)ccn2)cc1 [GW693028] | 0% | 28% | 3% | 0% | 5% | 0% | 19% | 10% | 13% | 0% | 0% | 24% | 0% | 0% | 0% | 28% | 4% | 4% | 0% | 0% |
| Cc1nnc(-c2ccc(C)c(-c3ccc(C(=O)Nc4ccc(NS(C)(=O)=O)cc4)cc3)c2)o1 [GW702865] | 4% | 0% | 11% | 0% | 1% | 0% | 0% | 17% | 13% | 0% | 0% | 0% | 0% | 0% | 0% | 0% | 0% | 0% | 0% | 4% |
| COc1cc2ncn(-c3cc(OCc4sccc4Cl)c(C(N)=O)s3)c2cc1OC [GSK448459] | 0% | 26% | 23% | 6% | 13% | 0% | 5% | 0% | 12% | 0% | 30% | 21% | 10% | 0% | 14% | 20% | 3% | 4% | 0% | 0% |
| O=C(Nc1cccc(-c2nn3ncccc3c2-c2ccnc(Nc3cccc(C(F)(F)F)c3)n2)c1)c1c(F)cccc1F [GSK299495] | 0% | 12% | 16% | 0% | 2% | 0% | 23% | 5% | 97.4% | 0% | 22% | 0% | 31% | 5% | 0% | 0% | 0% | 11% | 2% | 0% |
| COc1ccc(Nc2ncc(C#N)c(Nc3ccccc3C(N)=O)n2)cc1N1CCN(C)CC1.Cl [GSK1558669] | 98.7% | 87% | 91.2% | 97% | 100% | 97% | 98% | 44% | 99.7% | 47% | 100% | 7% | 99.7% | 11% | 100% | 50% | 99.9% | 93.9% | 58% | 95.3% |
| C[C@@H](Oc1cc(-n2cnc3ccc(NC(=O)NC(C)(C)C)cc32)sc1C(N)=O)c1ccccc1Cl [GSK346294] | 10% | 4% | 17% | 33% | 11% | 0% | 13% | 14% | 0% | 15% | 0% | 11% | 0% | 9% | 0% | 26% | 0% | 0% | 10% | 19% |
